# According to article PMC5540273 (PLoS ONE, 2017):
# Where two headings read alike, the source gives them in different places.
# Columns and labels:
# CSK = conditions: concentration: 1 μM, replicates: in singlicate; n = 1
# CSNK1A1L = conditions: concentration: 1 μM, replicates: in singlicate; n = 1
# CSNK1A1 = conditions: concentration: 1 μM, replicates: in singlicate; n = 1
# CSNK1D = conditions: concentration: 1 μM, replicates: in singlicate; n = 1
# CSNK1E = conditions: concentration: 1 μM, replicates: in singlicate; n = 1
# CSNK1G1 = conditions: concentration: 1 μM, replicates: in singlicate; n = 1
# CSNK1G2 = conditions: concentration: 1 μM, replicates: in singlicate; n = 1
# CSNK1G3 = conditions: concentration: 1 μM, replicates: in singlicate; n = 1
# CSNK2A1 = conditions: n = 1
# CSNK2A2 = conditions: n = 1
# CTK = tested on: T1, CTK; conditions: concentration: 1 μM, replicates: in singlicate; n = 1
# T1 construct: gene MATK
# DAPK1 = conditions: concentration: 1 μM, replicates: in singlicate; n = 1
# DAPK2 = conditions: concentration: 1 μM, replicates: in singlicate; n = 1
# DAPK3 = conditions: concentration: 1 μM, replicates: in singlicate; n = 1
# DCAMKL1 = tested on: T2, DCAMKL1; conditions: concentration: 1 μM, replicates: in singlicate; n = 1
# T2 construct: gene DCLK1
# DCAMKL2 = tested on: T3, DCAMKL2; conditions: concentration: 1 μM, replicates: in singlicate; n = 1
# T3 construct: gene DCLK2
# DCAMKL3 = tested on: T4, DCAMKL3; conditions: concentration: 1 μM, replicates: in singlicate; n = 1
# T4 construct: gene DCLK3
# DDR1 = conditions: concentration: 1 μM, replicates: in singlicate; n = 1
# DDR2 = conditions: concentration: 1 μM, replicates: in singlicate; n = 1
# DLK = tested on: T5, DLK; conditions: concentration: 1 μM, replicates: in singlicate; n = 1
# T5 construct: gene MAP3K12
# [1] = concentration: 1 μM, replicates: in singlicate
# 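Also: KINOMEscan kinase panel screen.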
smiles,measurement,setting,value
Cn1cncc1-c1cc2c(Nc3ccc(OCc4ccccc4)cc3)ncnc2cn1 [GW281179],%Inh,CSK,4%
same,%Inh,CSNK1A1L,4%
same,%Inh,CSNK1A1,0%
same,%Inh,CSNK1D,19%
same,%Inh,CSNK1E,24%
same,%Inh,CSNK1G1,9%
same,%Inh,CSNK1G2,0%
same,%Inh,CSNK1G3,24%
same,%Inh,CSNK2A1; [1],0%
same,%Inh,CSNK2A2; [1],9%
same,%Inh,CTK,0%
same,%Inh,DAPK1,0%
same,%Inh,DAPK2,0%
same,%Inh,DAPK3,7%
same,%Inh,DCAMKL1,20%
same,%Inh,DCAMKL2,14%
same,%Inh,DCAMKL3,0%
same,%Inh,DDR1,9%
same,%Inh,DDR2,0%
same,%Inh,DLK,27%
COc1ccc(Nc2nccc(N3CCC(NC(=O)C(C)c4ccc(Cl)cc4)C3)n2)cc1 (centres unmarked) [GSK1379735],%Inh,CSK,0%
same,%Inh,CSNK1A1L,1%
same,%Inh,CSNK1A1,10%
same,%Inh,CSNK1D,0%
same,%Inh,CSNK1E,11%
same,%Inh,CSNK1G1,0%
same,%Inh,CSNK1G2,0%
same,%Inh,CSNK1G3,23%
same,%Inh,CSNK2A1; [1],12%
same,%Inh,CSNK2A2; [1],14%
same,%Inh,CTK,4%
same,%Inh,DAPK1,0%
same,%Inh,DAPK2,0%
same,%Inh,DAPK3,0%
same,%Inh,DCAMKL1,0%
same,%Inh,DCAMKL2,6%
same,%Inh,DCAMKL3,29%
same,%Inh,DDR1,28%
same,%Inh,DDR2,16%
same,%Inh,DLK,13%
COc1ccc2cc(-c3nc(-c4ccccc4C(C)C)[nH]c3-c3ccncc3)ccc2c1 [SB-660566],%Inh,CSK,0%
same,%Inh,CSNK1A1L,20%
same,%Inh,CSNK1A1,0%
same,%Inh,CSNK1D,22%
same,%Inh,CSNK1E,34%
same,%Inh,CSNK1G1,10%
same,%Inh,CSNK1G2,0%
same,%Inh,CSNK1G3,0%
same,%Inh,CSNK2A1; [1],0%
same,%Inh,CSNK2A2; [1],2%
same,%Inh,CTK,0%
same,%Inh,DAPK1,0%
same,%Inh,DAPK2,0%
same,%Inh,DAPK3,8%
same,%Inh,DCAMKL1,1%
same,%Inh,DCAMKL2,0%
same,%Inh,DCAMKL3,23%
same,%Inh,DDR1,90.5%
same,%Inh,DDR2,6%
same,%Inh,DLK,18%
Nc1ncnc2occ(-c3ccc4c(c3)CCN4C(=O)Cc3cc(F)ccc3F)c12 [GSK2645446],%Inh,CSK,0%
same,%Inh,CSNK1A1L,1%
same,%Inh,CSNK1A1,1%
same,%Inh,CSNK1D,0%
same,%Inh,CSNK1E,30%
same,%Inh,CSNK1G1,4%
same,%Inh,CSNK1G2,0%
same,%Inh,CSNK1G3,38%
same,%Inh,CSNK2A1; [1],0%
same,%Inh,CSNK2A2; [1],11%
same,%Inh,CTK,0%
same,%Inh,DAPK1,0%
same,%Inh,DAPK2,0%
same,%Inh,DAPK3,0%
same,%Inh,DCAMKL1,10%
same,%Inh,DCAMKL2,0%
same,%Inh,DCAMKL3,0%
same,%Inh,DDR1,0%
same,%Inh,DDR2,25%
same,%Inh,DLK,8%
CS(=O)(=O)Cc1ccc(Nc2nccc(-c3c(-c4cccc(NC(=O)C5CCCCC5)c4)nn4ncccc34)n2)cc1 [GSK350559],%Inh,CSK,10%
same,%Inh,CSNK1A1L,0%
same,%Inh,CSNK1A1,7%
same,%Inh,CSNK1D,0%
same,%Inh,CSNK1E,20%
same,%Inh,CSNK1G1,2%
same,%Inh,CSNK1G2,5%
same,%Inh,CSNK1G3,4%
same,%Inh,CSNK2A1; 1 µM,17%
same,%Inh,CSNK2A2; 1 µM,1%
same,%Inh,CTK,38%
same,%Inh,DAPK1,0%
same,%Inh,DAPK2,9%
same,%Inh,DAPK3,0%
same,%Inh,DCAMKL1,0%
same,%Inh,DCAMKL2,15%
same,%Inh,DCAMKL3,0%
same,%Inh,DDR1,96.6%
same,%Inh,DDR2,54%
same,%Inh,DLK,41%
NS(=O)(=O)c1cccc(N/C=C2\C(=O)Nc3ccc(S(=O)(=O)Cc4c(Cl)cccc4Cl)cc32)c1 [GSK398099],%Inh,CSK,0%
same,%Inh,CSNK1A1L,11%
same,%Inh,CSNK1A1,0%
same,%Inh,CSNK1D,12%
same,%Inh,CSNK1E,18%
same,%Inh,CSNK1G1,12%
same,%Inh,CSNK1G2,0%
same,%Inh,CSNK1G3,28%
same,%Inh,CSNK2A1; [1],0%
same,%Inh,CSNK2A2; [1],19%
same,%Inh,CTK,0%
same,%Inh,DAPK1,100%
same,%Inh,DAPK2,1%
same,%Inh,DAPK3,21%
same,%Inh,DCAMKL1,38%
same,%Inh,DCAMKL2,10%
same,%Inh,DCAMKL3,0%
same,%Inh,DDR1,0%
same,%Inh,DDR2,0%
same,%Inh,DLK,52%
CS(=O)(=O)CCNCc1nc(-c2ccc3ncnc(Nc4ccc5c(cnn5Cc5ccccc5)c4)c3c2)cs1.Cl.Cl [GW569716],%Inh,CSK,0%
same,%Inh,CSNK1A1L,0%
same,%Inh,CSNK1A1,0%
same,%Inh,CSNK1D,2%
same,%Inh,CSNK1E,21%
same,%Inh,CSNK1G1,1%
same,%Inh,CSNK1G2,0%
same,%Inh,CSNK1G3,3%
same,%Inh,CSNK2A1; [1],0%
same,%Inh,CSNK2A2; [1],37%
same,%Inh,CTK,0%
same,%Inh,DAPK1,0%
same,%Inh,DAPK2,0%
same,%Inh,DAPK3,0%
same,%Inh,DCAMKL1,9%
same,%Inh,DCAMKL2,0%
same,%Inh,DCAMKL3,4%
same,%Inh,DDR1,0%
same,%Inh,DDR2,24%
same,%Inh,DLK,53%
FC(F)(F)c1ccccc1-c1cc(-c2c[nH]nc2-c2ccccn2)ccn1 [GW679396],%Inh,CSK,0%
same,%Inh,CSNK1A1L,3%
same,%Inh,CSNK1A1,0%
same,%Inh,CSNK1D,36%
same,%Inh,CSNK1E,23%
same,%Inh,CSNK1G1,16%
same,%Inh,CSNK1G2,0%
same,%Inh,CSNK1G3,24%
same,%Inh,CSNK2A1; [1],7%
same,%Inh,CSNK2A2; [1],17%
same,%Inh,CTK,0%
same,%Inh,DAPK1,0%
same,%Inh,DAPK2,9%
same,%Inh,DAPK3,23%
same,%Inh,DCAMKL1,6%
same,%Inh,DCAMKL2,0%
same,%Inh,DCAMKL3,2%
same,%Inh,DDR1,68%
same,%Inh,DDR2,2%
same,%Inh,DLK,32%
Nc1cccc(-c2ccc3c(N)n[nH]c3c2)n1 [GSK2192730],%Inh,CSK,15%
same,%Inh,CSNK1A1L,0%
same,%Inh,CSNK1A1,77%
same,%Inh,CSNK1D,0%
same,%Inh,CSNK1E,39%
same,%Inh,CSNK1G1,4%
same,%Inh,CSNK1G2,0%
same,%Inh,CSNK1G3,19%
same,%Inh,CSNK2A1; [1],27%
same,%Inh,CSNK2A2; [1],42%
same,%Inh,CTK,0%
same,%Inh,DAPK1,27%
same,%Inh,DAPK2,2%
same,%Inh,DAPK3,28%
same,%Inh,DCAMKL1,0%
same,%Inh,DCAMKL2,0%
same,%Inh,DCAMKL3,0%
same,%Inh,DDR1,0%
same,%Inh,DDR2,0%
same,%Inh,DLK,0%
O=C1NC(=O)C(c2ccc(Cl)cc2)=C1Nc1cccc(Cl)c1 [SB-317651],%Inh,CSK,0%
same,%Inh,CSNK1A1L,16%
same,%Inh,CSNK1A1,22%
same,%Inh,CSNK1D,0%
same,%Inh,CSNK1E,0%
same,%Inh,CSNK1G1,0%
same,%Inh,CSNK1G2,0%
same,%Inh,CSNK1G3,88%
same,%Inh,CSNK2A1; [1],0%
same,%Inh,CSNK2A2; [1],0%
same,%Inh,CTK,16%
same,%Inh,DAPK1,8%
same,%Inh,DAPK2,0%
same,%Inh,DAPK3,18%
same,%Inh,DCAMKL1,18%
same,%Inh,DCAMKL2,0%
same,%Inh,DCAMKL3,17%
same,%Inh,DDR1,0%
same,%Inh,DDR2,16%
same,%Inh,DLK,16%
